Compound activity (PubChem)
Pf Dd2 inh = P. falciparum Dd2 growth inhibitors, primary screen, SYBR Green fluorescence, single dose replicates. AID 1159554, 2015. 72 h; active compounds read low. activity change, % at 10 µM. 94,000 tested, 2.3% active; in the data active = activity change below about -80%; inconclusive = no clear call, values can overlap the other calls
C diff growth = C. difficile growth inhibitors, primary screen, HTS; Clostridium difficile clinical isolate growth, OD600, 24 h; active compounds read low; growth activity, negative = inhibition, % at 16 µg/mL (by protocol); 86,000 tested, 0.25% active;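 active = mean growth activity at or below -80% and every replicate also at or below -80%; inconclusive = mean at or below -80% but some replicate above -80%; inactive = mean growth activity above -80%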;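 note: 0% = DMSO wells and -100% = levofloxacin 16 µg/mL wells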
T cruzi growth-1 = T. cruzi intracellular proliferation inhibitors, primary screen, cell-based, beta-gal Tulahuen parasites, NIH3T3 host, luminescence; 77,000 tested, 5.9% active; AID 624255, 2012; inhibition, % at 8.34 µM; T. cruzi beta-gal in NIH3T3, GalScreen luminescence, 90 h;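 active = mean inhibition above about 93%, with at least 55% of replicates each passing it, limit read from the data, passing the limit was not always enough; inconclusive = only one of those two conditions holds; inactive = neither condition holds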
T cruzi growth-2 = T. cruzi intracellular proliferation inhibitors, confirmation, cell-based, NIH3T3 host, beta-gal parasite, luminescence, cherry-pick. shares compounds with T cruzi growth-1. T. cruzi beta-gal in NIH3T3, GalScreen luminescence, 90 h. inhibition, % at 8.35 µM. 5,600 tested, 72% active;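 active = mean replicate inhibition above about 95% and at least 55% of replicates individually reaching it, limit read from the data; inconclusive = only one of the two criteria is met; inactive = neither criterion is met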
T cruzi growth-3 = inhibitors of intracellular T. cruzi replication, confirmation, NIH3T3 host cells, beta-gal parasites, cherry-pick, set 2 | T. cruzi beta-gal in NIH3T3, GalScreen luminescence, 90 h | inhibition, % at 2.09 µM | shares compounds with T cruzi growth-1 | AID 651740, 2012 | 5,600 tested, 21% active;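 active = mean inhibition above about 95%, with at least 55% of replicates also reaching it, limit read from the data; inconclusive = meets just one of the two conditions; inactive = meets neither condition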;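 note: plate controls were neutral control median for no effect and positive control median for full effect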
NIH3T3 tox = cytotoxicity in mouse NIH/3T3 fibroblasts, confirmation, cytotoxicity control for T. cruzi proliferation inhibitor project, cell-based, cherry-pick, single point; 5,600 tested, 14% active; shares compounds with T cruzi growth-1; cytotoxicity (signal decrease), % at 8.35 µM; NIH/3T3 viability, CellTiter-Glo ATP luminescence, 90 h;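 active = mean signal decrease across replicates above about 35% based on untreated-well scatter, with enough replicates individually passing, limit read from the data; inconclusive = no rule stated though some were filed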;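 note: 0% = median of neutral control wells and 100% = median of positive control wells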
3T3 cytotox 2 = NIH/3T3 fibroblast cytotoxicity, confirmation, cytotoxicity control, cell-based, cherry-pick, single point, set 2; NIH/3T3 viability, CellTiter-Glo ATP luminescence, 90 h; 5,600 tested, 56% active; inhibition, % at 24.9 µM; shares compounds with T cruzi growth-1;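 active = mean loss of cell viability signal at or above a set limit, and enough replicates individually reaching it; inconclusive = meets only the mean limit or only the replicate share; inactive = meets neither condition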;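 note: 0% = median of neutral control wells and 100% = median of positive control wells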
Numbers without * were called inactive; ? = inconclusive; . = no result shown; ! = not active in a repeat. The list is not random: actives were taken first. Their share in the collection is about 6.7%.

SMILES	Pf Dd2 inh	C diff growth	T cruzi growth-1	T cruzi growth-2	T cruzi growth-3	NIH3T3 tox	3T3 cytotox 2
O=C(Nc1ccccc1)N1CCCCN2[C@H](CO)[C@@H](c3ccc(-c4ccccc4)cc3)[C@@H]2C1	-28.5	21.3	?	109.4*	93.7	-8.0	103.9*
C[C@H]1CN([C@@H](C)CO)C(=O)Cc2cc(NS(=O)(=O)c3ccc(F)cc3)ccc2O[C@@H]1CN(C)C	14.2	2.8	5.1	.	.	.	.
COc1cccc(NC(=O)N2[C@H](CO)[C@H](c3ccccc3)[C@@H]2CNC(C)C)c1	-28.1	-9.1	114.9*	90.8	27.2	1.0	-6.1
O=C(Nc1cccc(F)c1)N1CC(=O)N2[C@H](CO)[C@H](c3ccc(-c4ccccc4)cc3)[C@@H]2C1	-27.6	-1.7	.	.	.	.	.
O=C(C[C@H]1CC[C@H]2[C@@H](COC[C@@H](O)CN2C(=O)c2ccncc2)O1)NCc1ccc(-c2ccccc2)cc1	-9.2	1.3	-11.0	.	.	.	.
C[C@H]1CN([C@@H](C)CO)C(=O)c2cc(NS(=O)(=O)c3ccc(F)cc3)ccc2O[C@@H]1CN(C)Cc1ccc(C(F)(F)F)cc1	8.2	-2.5	54.8	.	.	.	.
C[C@H]1CN([C@@H](C)CO)S(=O)(=O)c2ccc(C#CC3CCCC3)cc2O[C@H]1CN(C)S(C)(=O)=O	0.1	.	88.7	.	.	.	.
CO[C@H](CN(C)C(=O)C1CCOCC1)[C@H](C)CN(C(=O)Nc1ccc(C(F)(F)F)cc1)[C@H](C)CO	12.4	.	113.5*	104.2*	39.3	11.2	44.9*
C[C@@H]1CCCCO[C@H](CN(C)C(=O)c2ccccc2)[C@H](C)CN([C@H](C)CO)C(=O)c2cc(NS(=O)(=O)c3ccc(Cl)cc3)ccc2O1	-21.0	3.1	57.3	.	.	.	.
C[C@@H]1CN([C@H](C)CO)C(=O)c2cccc(NC(=O)C3CC3)c2O[C@H]1CN(C)C(=O)Nc1cccc2ccccc12	-14.6	-3.4	44.6	.	.	.	.
C[C@@H]1CCCCO[C@@H](CN(C)C(=O)Nc2cccc3ccccc23)[C@H](C)CN([C@@H](C)CO)C(=O)c2cc(NC(=O)Nc3cccc4ccccc34)ccc2O1	-12.5	6.2	.	.	.	.	.
O=C(C1=C[C@H](C2CC2)C[C@H](OCCCCO)O1)N1CCCC1	.	-9.2	.	.	.	.	.
CCCC#Cc1ccc2c(c1)O[C@H](CN(C)S(=O)(=O)c1cccc(F)c1)[C@@H](C)CN([C@H](C)CO)S2(=O)=O	-2.0	10.7	122.4*	101.4*	106.2*	-3.0	24.5*
C[C@@H]1CN([C@@H](C)CO)C(=O)c2cc(C3=CCCC3)cnc2O[C@@H]1CN(C)Cc1cccc(F)c1	-19.2	5.7	?	110.0*	74.8	8.6	7.6
O=C(C[C@@H]1C[C@@H]2c3cc(NS(=O)(=O)c4ccc(F)cc4)ccc3O[C@@H]2[C@H](CO)O1)NCCc1ccccc1	-20.5	-7.9	.	.	.	.	.
C[C@@H]1CN([C@@H](C)CO)S(=O)(=O)c2ccc(C#CC(C)(C)O)cc2O[C@@H]1CN(C)Cc1ccncc1	39.3	-0.1	7.4	.	.	.	.
COc1ccc(C#Cc2ccc([C@@H]3[C@@H](CO)N4CCCCN(S(=O)(=O)c5ccccc5)C[C@H]34)cc2)cc1	-48.9	11.3	66.7	.	.	.	.
O=C(c1cnccn1)N1CC(=O)N2[C@H](CO)[C@@H](c3ccc(C#CCc4ccccc4)cc3)[C@H]2C1	-51.2	-6.5	.	.	.	.	.
C[C@@H]1CN([C@H](C)CO)C(=O)c2cc(NC(=O)CCC(F)(F)F)ccc2O[C@@H](C)CCCCO[C@@H]1CN(C)S(=O)(=O)c1ccc(F)cc1	.	0.2	-35.4	.	.	.	.
O=C(Nc1ccccc1)N1C[C@H]2[C@@H](c3ccccc31)[C@@H](CO)N2C(=O)c1ccccc1F	3.6	-6.5	14.7	.	.	.	.
C[C@@H]1CN([C@H](C)CO)C(=O)c2cc(NC(=O)Nc3cccc4ccccc34)ccc2O[C@H]1CN(C)C(=O)Nc1ccc(C(F)(F)F)cc1	-12.6	-4.3	77.1	.	.	.	.
CC(C)(O)C#Cc1ccc([C@@H]2[C@H]3CN(C(=O)c4cccc(F)c4)CCCCN3[C@H]2CO)cc1	11.9	4.4	90.8	.	.	.	.
C[C@@H]1CN([C@@H](C)CO)C(=O)c2cccc(NS(=O)(=O)c3ccccc3)c2O[C@@H]1CN(C)Cc1ccc(Oc2ccccc2)cc1	-62.9	44.1	39.1	.	.	.	.
CN(C)C(=O)c1cccc(-c2ccc3c(c2)[C@H]2[C@H](CCN2C(=O)C2CC2)[C@@H](CO)N3)c1	-94.0*	-0.1	111.7*	93.5	48.4	-8.4	-6.6
C[C@@H]1CCCCO[C@@H](CN(C)Cc2ccc(C(F)(F)F)cc2)[C@H](C)CN([C@H](C)CO)C(=O)c2cc(N(C)C)ccc2O1	-7.6	12.5	?	104.9*	91.3	3.8	59.5*
SMILES	Pf Dd2 inh	C diff growth	T cruzi growth-1	T cruzi growth-2	T cruzi growth-3	NIH3T3 tox	3T3 cytotox 2
Cc1noc(C)c1S(=O)(=O)Nc1ccc2c(c1)C(=O)N([C@@H](C)CO)C[C@H](C)[C@H](CN(C)C(=O)NC1CCCCC1)OCCCC[C@H](C)O2	-43.8	0.9	13.4	.	.	.	.
O=C(c1ccccn1)N1CC[C@@H]2[C@H](CO)Nc3ccc(-c4ccccc4)cc3[C@@H]21	-5.8	-20.1	90.9	.	.	.	.
C[C@H](CO)N1C[C@H](C)[C@H](CN(C)C(=O)C2CC2)Oc2cc(C#CCN(C)C)ccc2S1(=O)=O	4.1	-5.3	94.7*	109.2*	92.4	-8.8	20.4
CCCC#Cc1ccc2c(c1)O[C@H](CN(C)S(=O)(=O)c1cccc(OC)c1)[C@@H](C)CN([C@H](C)CO)S2(=O)=O	-47.6	4.3	.	.	.	.	.
CC(=O)N1[C@@H]2c3ccc(-c4cccnc4)c(=O)n3C[C@H]1[C@H](CO)[C@H]2C(=O)N1CCc2ccccc2C1	.	-4.0	-21.0	.	.	.	.
C[C@@H]1CN([C@H](C)CO)C(=O)c2cccc(NC(=O)Nc3ccc4c(c3)OCO4)c2O[C@H]1CN(C)Cc1ccc(C(=O)Nc2ccccc2N)cc1	-86.4*	.	112.1*	102.3*	91.7	-1.1	71.4*
C[C@H](CO)N1C[C@H](C)[C@H](CN(C)Cc2ccncc2)OCCCC[C@H](C)Oc2ccc(NC(=O)NC3CCCCC3)cc2C1=O	19.7	-1.7	96.7*	106.5*	31.2	1.1	12.6
O=C(C[C@H]1CC[C@H](NC(=O)Cc2cccnc2)[C@H](CO)O1)Nc1ccc(-c2ccccc2)cc1	-5.7	.	-61.0	.	.	.	.
CO[C@H]1CN(C)C(=O)c2ccc(NC(=O)C3CC3)cc2OC[C@@H](C)N(Cc2ccccc2)C[C@H]1C	-15.0	.	25.0	.	.	.	.
